Among all 2,300 compounds or so, about 350 (15%) were called active. How the calls were made is not given here. These entries were drawn from the full list. A call without a number means that no potency is given here. Potency and affinity values are given separately.

A short description of the experiment: HepG2 cell cytotoxicity, dose response, cytotoxicity control for non-replicating M. tuberculosis project (AID 489018).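 Further: HepG2 human liver cells.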 To be noted: series mostly up to 20 µM.
Turning to `Cc1cccc(NCc2ccc([N+](=O)[O-])s2)c1`, the result was inactive.

For the molecule `c1coc(CNc2nc(N3CCCCC3)nc3ccccc23)c1`, the outcome was inactive.

Turning to `Cc1ccc(NC(=O)COC(=O)C2=COCCO2)c([N+](=O)[O-])c1`, the result was inactive.

For `Cn1c(NC(=O)c2ccccc2)nc2ccccc21`, the molecule was classed as inactive.

In the case of `COc1ccc2c(c1)sc(=N)n2C`, the outcome was inactive.

On to `Cc1ccc2c(c1)c(C1=c3ccccc3=NC1=O)c(O)n2C`, for which the result was inactive.

Consider `COc1ccc(COc2cccc(C=O)c2)cc1`, for which the molecule was called inactive.

Regarding `COc1ccc(C(=O)OCn2nnc3ccccc3c2=O)cc1[N+](=O)[O-]`, the molecule was called inactive.

Turning to `COc1ccc(C(=O)C2CCCN(C(=O)c3ccc(CSC)o3)C2)cc1F` (stereo unspecified), the call was inactive.

`O=C(N/N=C/c1ccc[nH]1)c1ccncc1`: the outcome was inactive.

On to `CCOC(=O)CC(=O)Nc1ccc(C(=O)OCC)cc1`, for which the result was inactive.

On to `C/C(=N\Nc1nc2ccccc2[nH]1)c1cc2ccccc2o1`, for which the outcome was inactive.

As for `O=C(N/N=C/C=C/c1ccccc1[N+](=O)[O-])c1ccncc1`, the result was inactive.

For the molecule `Cc1cc(N/N=C/c2ccccc2[N+](=O)[O-])nc(-n2nc(C)cc2C)n1`, the outcome was inactive.

Take `COc1cc(Cl)cc(/C=N/NC(N)=O)c1O`: the call was inactive.

In the case of `NC(N)=N/N=C/c1cccc([N+](=O)[O-])c1O`, the outcome was inactive.

Take `O=C(NNc1nc2ccccc2s1)Nc1ccc(F)cc1`: the molecule was called inactive.

With `O=C(N/N=C/c1cccc([N+](=O)[O-])c1O)c1cccs1`, the call was inactive.

In the case of `CCc1nnc(NC(=O)c2cc3ccccc3oc2=O)s1`, the molecule was classed as inactive.

For `Cn1c(=O)[nH]c(=O)c2c1nc([N+](=O)[O-])n2Cc1ccccc1`, the result was inactive.

As for `C=CCc1cc(Cl)ccc1OCCCn1ccnc1`, the molecule was called inactive.

Consider `COc1ccc(C2(O)CCN(CC(=O)Nc3nc(-c4ccccc4)cs3)CC2)cc1`, for which the call was inactive.

With `Cc1onc(-c2ccccc2Cl)c1C(=O)O/N=C(\N)c1ccc([N+](=O)[O-])o1`, the result was inactive.

For `CCC(CC)COC(=O)C(C#N)c1nc2ccccc2nc1N1CCN(CC)CC1` (stereo unspecified), the call was inactive.

For the molecule `NCCOc1ccc(C23CC4CC(CC(C4)C2)C3)cc1`, the outcome was inactive.

As to `O=c1[nH]c2ccccc2c2oc(CCl)nc12`, the molecule was called inactive.

On to `N=C1/C(=C/c2ccc(OC(=O)c3ccco3)cc2)C(=O)N=C2SC=CN12`, for which the result was inactive.

Take `COC(=O)CN(C#N)c1nc(N(C)C)nc(N(C)C)n1`: the call was inactive.

As to `O=C(Nc1nnc(C2=COCCO2)o1)c1cccc(C(F)(F)F)c1`, the call was inactive.

Regarding `O=C(N/N=C/c1ccc(O)cc1)c1cccc(C(F)(F)F)c1`, the molecule was classed as inactive.

As to `COc1cccc(CN2CCC(N(CCc3ccccc3)Cc3ccccc3)CC2)c1OC`, the molecule was classed as inactive.

For `OCC#CCSc1nnc(-c2ccc(Br)cc2)o1`, the outcome was inactive.

Regarding `COc1cccc(COC(=O)CCNC(=O)c2ccc(Br)cc2)c1OC`, the call was inactive.

`CCOC(=O)COc1ccc(C(=O)Nc2cccc(Cl)c2C)cc1`: the outcome was inactive.

For `O=C(NNC1=Nc2ccccc2SC1)c1ccc(F)cc1`, the molecule was called inactive.

For the molecule `O=C(Nc1nnc(-c2ccc(Br)cc2)o1)c1ccco1`, the outcome was inactive.

`O=C(Nc1nnc(-c2ccco2)o1)c1ccc(Cl)s1`: the molecule was classed as inactive.

On to `CCOc1cc(-c2nnc(NC(=O)c3ccco3)o2)cc(OCC)c1OCC`, for which the call was inactive.

Take `CCOc1ccc(OCCSc2ccc(S(=O)(=O)N3CCN(C)CC3)cn2)cc1`: the molecule was classed as inactive.

As to `COC(=O)c1ccc(Sc2nnnn2-c2ccccc2)c([N+](=O)[O-])c1`, the call was inactive.

In the case of `FC(F)c1nnc2ccc(Cl)nn12`, the molecule was classed as inactive.

As to `O=C(N/N=C/c1ccc([N+](=O)[O-])s1)c1cccnc1`, the call was inactive.

In the case of `O=C(COc1ccccc1)Nc1nnc(-c2ccc3c(c2)CCCC3)o1`, the molecule was classed as inactive.

On to `Cc1cc(Cl)ccc1OCC(=O)NNC(=O)c1cnccn1`, for which the result was inactive.

As to `O=C(N/N=C\c1ccc([N+](=O)[O-])s1)c1cncc(Br)c1`, the result was inactive.

Turning to `Cc1c(C(=O)N(C)C)sc2nc(-c3ccccn3)[nH]c(=O)c12`, the molecule was called inactive.

On to `CN(C)CCCn1c(=O)n(C2CCCCC2)c(=O)c2c3c(sc21)CCCCC3`, for which the outcome was inactive.

`CN(C)CCCNc1nc2sc3c(c2c(=O)n1CCc1ccccc1)CCCCC3`: the molecule was classed as inactive.

As to `Cn1c(O)c(C(=Nc2ccccc2)SCc2ccccc2Cl)c(=O)n(C)c1=O`, the molecule was classed as inactive.

Consider `C=CCOc1ccc(CNCCO)cc1OCC`, for which the result was inactive.

`CCc1cc(OCCCCNCc2ccccc2)ccc1Cl`: the molecule was called inactive.

As for `C/C(=N/Nc1ccnc2cc(Cl)ccc12)c1ccc(N)cc1`, the molecule was classed as inactive.

`CC1CCN(C(=O)COC(=O)c2cc3ccccc3cc2O)CC1`: the call was inactive.

Regarding `CCc1c(C)c2ccc(OCC(=O)OC)cc2oc1=O`, the call was inactive.

Regarding `COc1n[nH]c(C(=O)Nc2cc(F)ccc2C)c1[N+](=O)[O-]`, the molecule was called inactive.

With `Cc1ccccc1NC(=O)c1ccc([N+](=O)[O-])o1`, the molecule was called inactive.

Turning to `Cc1cccc(NC(=O)c2ccc([N+](=O)[O-])o2)c1C`, the result was inactive.

For `Nc1nonc1C(=O)N/N=C/c1ccc([N+](=O)[O-])o1`, the outcome was inactive.

For the molecule `Cc1cc(C)cc(OCC(=O)N/N=C/c2ccc([N+](=O)[O-])o2)c1`, the molecule was classed as inactive.

As to `Cc1cc(C(=O)N/N=C/c2ccc([N+](=O)[O-])o2)c(C)o1`, the result was inactive.

Consider `O=[N+]([O-])c1ccc(/C=N/NS(=O)(=O)c2ccc(Cl)cc2)o1`, for which the call was inactive.

Turning to `COc1ccc(C(=O)NCC(=O)N/N=C/c2ccc([N+](=O)[O-])o2)cc1OC`, the molecule was classed as inactive.

`O=C(Nc1ccccc1)c1cc2ccccc2o1`: the result was inactive.

As to `CN1C(c2ccccc2)CC(=NO)CC1c1ccccc1` (stereo unspecified), the outcome was inactive.

Take `COc1ccccc1NC(=O)c1cnc(SC)nc1`: the call was inactive.

Turning to `O=C(CC(=O)c1cc(Cl)ccc1O)c1ccccc1`, the outcome was inactive.

As to `COc1ccc(-c2noc(-c3cc4ccccc4oc3=O)n2)cc1`, the result was inactive.

Consider `O=C(N/N=C/c1ccc(Br)s1)c1ccccc1[N+](=O)[O-]`, for which the call was inactive.

For the molecule `CCc1nnc(N/N=C/c2ccc(-c3ccc([N+](=O)[O-])cc3)o2)n1N`, the outcome was inactive.

On to `CCCCCCCC(=O)N/N=C/c1ccc([N+](=O)[O-])o1`, for which the outcome was inactive.

As for `COc1ccccc1OCC(=O)N/N=C/C=C/c1ccc([N+](=O)[O-])o1`, the molecule was called inactive.

For `O=C(N/N=C/c1ccc([N+](=O)[O-])o1)c1sc2ccccc2c1Cl`, the call was inactive.

Regarding `Cc1nonc1C(=O)N/N=C/c1ccc([N+](=O)[O-])o1`, the call was inactive.

Turning to `O=C(N/N=C\c1ccc([N+](=O)[O-])o1)C1COc2ccccc2O1` (stereo unspecified), the call was inactive.

With `O=C(N/N=C\c1ccc([N+](=O)[O-])o1)c1cncc(Br)c1`, the call was inactive.

In the case of `Cc1ccc(OCC(=O)N/N=C/c2ccc([N+](=O)[O-])o2)cc1`, the call was inactive.

These data come from PubChem BioAssay AID489018 (Southern Research Specialized Biocontainment Screening …, 2010).
